What all share (assay): NCI-60 one-dose screen, 48 h (100 = growth as untreated, 0 = no growth, -100 = all killed)
Common to all, as to conditions: 10 µM unless noted

Experiment [1] has as its system T-47D breast.
For experiment [2], the system named is MDA-MB-435 melanoma.
Experiment [3] concerns SW-620 colon.
Experiment [4] has as its system MCF7 breast.
For experiment [5], the system named is HCT-116 colon.
The subject of experiment [6] is HCC-2998 colon.
Experiment [7] deals with KM12 colon.
Experiment [8] deals with MDA-MB-468 breast.

Structures are written as SMILES. Values joined by “and” are separate entries in the source; they are usually repeats but may differ in a detail not shown here. Equal entries are not always repeated. This is part of a sample that, as a whole, favours compounds with a hit. Of some 83,000 tested, about 20% had one in any assay.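 A percent growth of 40 corresponds to 60% growth inhibition; 0 means no net growth; -100 means all cells died. Active threshold: below 10.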 Values without a mark were called inactive. Active and inactive are the calls of the source.

The results in this text go back to PubChem BioAssay (NCI).

As to `C[C@H](NC(=O)c1ccc2c(-c3ccc(C(F)(F)F)cc3)cccc2c1)c1ccccn1`, the growth in experiment [1] is 18%; in experiment [2], 56%; in experiment [3], 68.1%; in experiment [4] it was 26%; in experiment [5], 35.4%; in experiment [6], 49.9%. Besides, the values for the growth in experiment [7] and in experiment [8] were 47.5% and 7.67% (active), respectively.

In the case of `O=C(COc1ccc(/C=C2/C(=O)Nc3ccc(Cl)cc32)cc1)Nc1ccc(Br)cc1`, the growth in experiment [1] is -22% (active); in experiment [2] it was -1.54% (active); in experiment [3], 2.56% (active); in experiment [4], -26.9% (active); in experiment [5] it was -64% (active); in experiment [6], 41.6%. Besides, the growth in experiment [7] is 2.45% (active); in experiment [8], 38.4%.

With `Nc1nnc(CS(=O)(=O)c2ccccc2)s1`, the growth in experiment [1] is 102%; in experiment [2], 113%; in experiment [4], 101%; in experiment [5], 107%; in experiment [6] it was 103%; in experiment [7], 101%. Moreover, in experiment [8], the growth is 111%.

Turning to `O=C1Nc2cc(-c3ccc(NS(=O)(=O)c4ccc(F)c(Cl)c4)cc3)ccc2/C1=C/c1ccc[nH]1`, the growth is 14.7% in experiment [1]; 55.1% in experiment [2]; 33.9% in experiment [3]; 12% in experiment [5]; 17.1% in experiment [6]; 13.6% in experiment [7].

For `Cn1cc(-c2cc(N)n3nc(-c4c[nH]c5ccccc45)cc3n2)c2ccccc21`, the growth was -56.6% (active) in experiment [1]; -80.6% (active) in experiment [2]; -87.1% (active) in experiment [3]; -77.3% (active) in experiment [4]; -88% (active) in experiment [5]; -77.1% (active) in experiment [6]. The growth in experiment [7] was -80% (active); in experiment [8], -79.8% (active).

Regarding `COc1sc(/C=N/NC(=O)c2[nH]c3ccc(Br)cc3c2-c2ccccc2)cc1Cl`, the growth in experiment [1] was 54.3%; in experiment [2], -10.1% (active); in experiment [3], -33.8% (active); in experiment [4], -26.6% (active); in experiment [5], -43.5% (active); in experiment [6] it was -30.8% (active). The growth was -16.1% (active) in experiment [7] and -6.37% (active) in experiment [8].

With `COC(=O)c1c(C(=O)OC)c2ccc3c4ccccc4ccc3n2c1C(=O)C(C)Br` (stereo not drawn), the growth in experiment [1] is 36.5%; in experiment [2], 10.3%; in experiment [3], 9.86% (active); in experiment [4] it was 6.04% (active); in experiment [5], 14%; in experiment [6], 67.9%. Further, the growth is 91.5% in experiment [7] and 50.7% in experiment [8].

For `CN(C)c1ccc(/C=C/c2n(Cc3ccc4ccccc4c3)c3ccccc3[n+]2Cc2ccc3ccccc3c2)cc1`, the growth in experiment [1] is -55.3% (active); in experiment [2], -94.7% (active); in experiment [3], -65.4% (active); in experiment [4], -67.3% (active); in experiment [5], -62.7% (active); in experiment [6], -89.1% (active). Also, the figures for the growth in experiment [7] and in experiment [8] were -29.9% (active) and -82.2% (active), respectively.

As to `Nc1cc(-c2c[nH]c3ccc(F)cc23)nc2cc(-c3c[nH]c4ccccc34)nn12`, the growth was 18.3% in experiment [1]; 4.81% (active) in experiment [2]; -22.9% (active) in experiment [4]; -41.8% (active) in experiment [5]; -59.2% (active) in experiment [6]; -54.1% (active) in experiment [7]. Also, the growth in experiment [8] is -18.9% (active).

With `CC(=O)Nc1cccc(-n2c(COc3ccc(I)cc3)nc3ccccc32)c1`, the growth in experiment [1] was 54.6% and 107%; in experiment [2], 97.7% and 108%; in experiment [3], 96.6% and 108%; in experiment [4] it was 74.7% and 103%; in experiment [5] it was 80.4% and 104%; in experiment [6], 118% and 119%. In addition, the growth was 94.7% and 98.5% in experiment [7]; 78.7% and 111% in experiment [8].

For the compound `COc1ccc(C(=O)c2c(N)c(C#N)cn2-c2ccc([N+](=O)[O-])cc2)cc1`, the growth in experiment [1] was 90.1%; in experiment [2] it was 81.1%; in experiment [3], 105%; in experiment [4], 95.1%; in experiment [5] it was 106%; in experiment [6], 101%. Moreover, the growth in experiment [7] was 105%; in experiment [8], 109%.

Regarding `C/C(=N\Nc1ccc(S(N)(=O)=O)cc1)c1cnn(-c2cc(=O)[nH]c3ccc(Br)cc23)c1C`, the growth is 17.5% in experiment [1]; 4.39% (active) in experiment [2]; 75.7% in experiment [3]; 23.1% in experiment [4]; 58.5% in experiment [5]; 73.4% in experiment [6]. For the same compound, the growth is 53.7% in experiment [7] and -10.8% (active) in experiment [8].

With `O=C(N/N=C/c1ccc(Cl)cc1)c1ccc(OCc2nc3ccc(Cl)cc3[nH]2)cc1`, the growth is -19.6% (active) in experiment [1]; -15.7% (active) in experiment [2]; -40.3% (active) in experiment [3]; 22.7% in experiment [5]; 18.2% in experiment [6]; 52.9% in experiment [7]. Besides, the growth in experiment [8] is 52.4%.

As for `COC(=O)c1cc(C(=O)C(Br)Br)n2c1ccc1c3ccccc3ccc12`, the growth is 1.99% (active) in experiment [1]; 79% in experiment [2]; 45.2% in experiment [3]; 49.6% in experiment [5]; 43.5% in experiment [6]; 39.7% in experiment [7]. For the same compound, the growth in experiment [8] was -8.15% (active).

On to `CN1CCN(CCS(=O)(=O)Nc2cc(-c3ccc4ncnc(Nc5ccc(F)c(Cl)c5)c4c3)cnc2Cl)CC1`, for which the growth was -6.97% (active) in experiment [1]; 0.425% (active) in experiment [2]; 36.2% in experiment [3]; 10.2% in experiment [4]; 27.8% in experiment [5]; -8.06% (active) in experiment [6]. Moreover, the values for the growth in experiment [7] and in experiment [8] were 46.4% and -75.1% (active), respectively.

`Oc1ccc(Cl)c(Nc2ncnc3c2cnn3CC(Cl)c2ccc(Br)cc2)c1` (stereo not drawn): the growth in experiment [1] was 32.9%; in experiment [2], 57.7%; in experiment [3] it was 67.1%; in experiment [4] it was 49.7%; in experiment [5] it was 40.8%; in experiment [6], 98.3%. Moreover, the growth is 85.9% in experiment [7] and 26.2% in experiment [8].

In the case of `Cn1cc(Nc2ncnc(-c3ccc(N4CCCC4)c(C#N)c3)n2)cn1`, the growth in experiment [1] was 84.9%; in experiment [2], 8.16% (active); in experiment [3], 57.6%; in experiment [4], 66.5%; in experiment [5], 51.2%; in experiment [6], 68.6%. Further, the growth in experiment [7] is 55.2%; in experiment [8], 16.7%.

Take `COc1cc(C2CC(c3ccc(Cl)cc3)=Nc3c(N)nc(N)nc3N2)ccc1Oc1nc(Nc2ccc(F)cc2)nc(N(C)C)n1` (stereo not drawn): the growth in experiment [1] is 71.3%; in experiment [2] it was 44%; in experiment [3], 35.5%; in experiment [4] it was 2.22% (active); in experiment [5] it was -5.37% (active); in experiment [6], -3.35% (active). Also, the growth is 32% in experiment [7] and -22.4% (active) in experiment [8].
